From PubChem BioAssay AID2428 (Vanderbilt High Throughput Screening Facility, 2010)
Measured potencies and affinities stand elsewhere. Activity calls are given as the source filed them.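 The calls were made as follows: active = compound whose fitted concentration response curve has an R squared above 0.5; inactive = the rest.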

target: Muscarinic acetylcholine receptor M3 (Homo sapiens) (UniProt P20309); assay: potentiation of ACh response at M3 – cell-based, CHO-K1 hM3, Fluo-4 calcium, ACh EC20, selectivity assay for M1 PAM project, dose response (AID 2428); conditions: series mostly up to 30 µM
Sequence (P20309 whole entry, looked up): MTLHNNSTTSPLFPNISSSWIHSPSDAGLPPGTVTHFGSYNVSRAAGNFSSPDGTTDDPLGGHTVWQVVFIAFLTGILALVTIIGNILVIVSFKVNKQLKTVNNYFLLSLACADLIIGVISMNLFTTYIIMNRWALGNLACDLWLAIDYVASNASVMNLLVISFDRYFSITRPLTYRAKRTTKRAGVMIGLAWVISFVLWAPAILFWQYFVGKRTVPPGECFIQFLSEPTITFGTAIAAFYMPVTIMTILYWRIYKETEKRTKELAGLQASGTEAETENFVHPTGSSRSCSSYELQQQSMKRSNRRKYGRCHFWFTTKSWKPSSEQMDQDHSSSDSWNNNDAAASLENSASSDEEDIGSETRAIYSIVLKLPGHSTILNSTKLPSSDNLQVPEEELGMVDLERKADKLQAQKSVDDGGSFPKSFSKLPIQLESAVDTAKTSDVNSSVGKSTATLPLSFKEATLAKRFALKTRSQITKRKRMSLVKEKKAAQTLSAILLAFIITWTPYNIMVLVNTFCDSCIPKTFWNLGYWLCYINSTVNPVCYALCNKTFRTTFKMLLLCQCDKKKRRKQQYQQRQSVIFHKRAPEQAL

outcome, inactive:
O=C1C(=O)N(Cc2ccc(Oc3ccccc3)cc2)c2ccc(OC(F)(F)F)cc21
Cn1cc(-c2cc(F)c(CN3C(=O)C(=O)c4ccccc43)c(F)c2)cn1
Cc1cc(NC(=O)CS(=O)(=O)c2cn(Cc3cccc(Cl)c3)c3ccccc23)no1
Cc1cc(NC(=O)CS(=O)(=O)c2cn(Cc3cc(Br)ccc3F)c3ccccc23)no1
Cn1cc(-c2ccc(CN3C(=O)C(=O)c4ccccc43)c(F)c2)cn1
Cc1cc(NC(=O)CS(=O)(=O)c2cn(Cc3ccccc3Cl)c3ccccc23)no1
Cc1cc(NC(=O)CS(=O)(=O)c2cn(Cc3cccc(F)c3)c3ccccc23)no1
Cc1cc(NC(=O)CS(=O)(=O)c2cn(Cc3cccc(-c4ccn(C)n4)c3)c3ccccc23)no1
